TSHR antag: blocks TSH signaling through the human TSH receptor; P16473; activity change, negative = inhibition, % at 11.5 µM; AID 504810; 0.2% of 330,000 active; TSHR-expressing cells, TSH-stimulated cAMP HTRF, 2 h; stronger effect = lower value;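 active = activity change below a set negative limit, meaning inhibition stronger than a set level, cut at about -70% in these data; inconclusive = activity change between two set negative limits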
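Read-out is FRET at 665 nm (cryptate excitation 337 nm) from a cryptate-tagged anti-cAMP antibody, competed by cell cAMP against cAMP-d2. Compounds are tested on freshly harvested TSHR cells challenged with 4nM TSH (EC80) for 2 hours at 37 deg C.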
RORg inh: blocks mouse ROR gamma transcriptional activity; Drosophila S2 Gal4-RORgamma UAS-luciferase reporter, 20 h; 5.4% of 310,000 active; AID 2551; P51450; Potency, µM (top dose mostly 53.6 µM), hits mostly inhibitors; also: nearly all actives have a fitted effect of over 60% in size
Target sequence (P51450 whole entry, looked up, the tested form may be a part): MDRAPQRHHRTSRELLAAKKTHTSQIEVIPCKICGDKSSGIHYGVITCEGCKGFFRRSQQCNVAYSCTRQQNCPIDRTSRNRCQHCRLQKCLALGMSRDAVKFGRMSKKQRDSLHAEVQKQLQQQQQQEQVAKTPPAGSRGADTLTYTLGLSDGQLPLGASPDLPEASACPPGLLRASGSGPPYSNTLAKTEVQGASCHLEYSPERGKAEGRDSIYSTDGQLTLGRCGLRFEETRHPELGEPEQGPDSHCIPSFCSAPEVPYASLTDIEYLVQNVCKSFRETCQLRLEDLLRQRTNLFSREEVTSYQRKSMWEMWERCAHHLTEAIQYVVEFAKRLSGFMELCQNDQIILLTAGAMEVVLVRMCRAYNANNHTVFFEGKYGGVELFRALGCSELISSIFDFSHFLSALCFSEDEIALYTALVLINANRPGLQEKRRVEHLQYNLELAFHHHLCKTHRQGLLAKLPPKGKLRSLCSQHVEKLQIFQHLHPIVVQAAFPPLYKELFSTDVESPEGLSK
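Stably transfected Drosophila Schneider cells are the test system, with ROR gamma fused to Gal4 and luciferase under UAS control; luminescence is read after 20 hr of 700 uM copper sulfate induction at ambient temperature.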
Gal4-VP16 FLuc: Gal4-VP16 reporter inhibition counter-screen | Drosophila S2 Gal4-VP16 UAS-luciferase, luminescence, 20 h | AID 2546 | 3.5% of 310,000 active | Potency, µM (top dose mostly 53.6 µM), usual class: inhibitors;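 also: Gal4-VP16 expression switched on by copper sulfate through the metallothionein promoter; nearly all actives have a fitted effect of over 50% in size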
ELG1 DNA repair: ELG1-dependent DNA repair inhibition; HEK293T ELG1-luciferase reporter, luminescence, 16 h; DNA damage induced by 5-fluorouridine; Potency, µM (doses to about 46.1 µM), hits mostly inhibitors; 2.3% of 330,000 active; also: nearly all actives have a fitted effect of over 55% in size
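Reporter activity after DNA damage by 5-fluorouridine is monitored. Compound-treated cells incubate 16 hr at 37 °C, then ONE-Glo is added for 30 min before luminescence reading.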
FBPA coupling cs: coupling enzyme interference in Giardia aldolase counter-screen | coupling enzyme system counterscreen, AmpLite Red fluorescence | activity change, negative = inhibition, % at 58.2 µM, hits read low | 0.67% of 290,000 active; in the data active = activity change below about -30%
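Activity here indicates interference with the coupling reaction, not aldolase inhibition. Compounds at 57.5 uM final met coupling enzymes for 10 min at RT; substrate and AmpLite Red detection followed, with a 525/598 nm fluorescence read after 20 min.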
Each line names hits and unclear results; the compound was inactive in the other large screens. Rows were chosen to be rich in hits. Some 8% of all compounds tested hit in one or more screens of this group. Unless noted, calls follow the shape of the dose curve; as a rule, active = well fitted curve in the direction sought with a large enough effect; inconclusive = small, poorly fitted or top-dose-only effect, or another doubt; inactive = no such curve, though single readings can be large; an effect the other way counts as inactive or inconclusive.

Cc1ccc(NC(=S)N(C)C(c2ccccc2)c2ccccc2)cc1C	RORg inh 3.5µM, Gal4-VP16 FLuc 10µM, ELG1 DNA repair 13µM
Cc1cc(C(=O)O/N=C(\N)c2ccc(C(C)(C)C)cc2)no1	ELG1 DNA repair inconclusive
Cc1ccc(-n2nnnc2-c2cnc(N3CCCC3)nc2C(F)(F)F)cc1	RORg inh inconclusive, Gal4-VP16 FLuc 16µM
COc1cc(OC)cc(-c2cc3nc(C)c(CCC(=O)O)c(C)n3n2)c1	RORg inh 0.708µM, Gal4-VP16 FLuc 2.82µM, ELG1 DNA repair inconclusive
CCOC(=O)N1CCN(C(=S)NC(=O)c2cncc(Br)c2)CC1	RORg inh 1.12µM, Gal4-VP16 FLuc 2.51µM
CCOC(=O)C1CCN(c2cc3c(cc2NC(=O)c2ccccc2)n(C)c(=O)n3C)CC1	ELG1 DNA repair inconclusive
Cc1ccc2[nH]c(C(=O)NCCN3CCCC3)cc2c1	none
CC1NC(=S)N(C2CCCCC2)C1=O (stereo not given)	RORg inh 11.2µM
COc1cccc(-c2c(C(=O)N/N=C/c3sccc3C)nnn2-c2nonc2N)c1	RORg inh 8.9µM, Gal4-VP16 FLuc 22µM, ELG1 DNA repair inconclusive
CCCCNc1c2c(nc3c(-c4ccccc4)c(C)nn13)CCC2	ELG1 DNA repair inconclusive
COc1cccc(Nc2nc(N)nc(CCl)n2)c1	ELG1 DNA repair inconclusive
C/C(=N\NC(=O)c1cc2ccccc2cc1O)c1cc2ccccc2o1	RORg inh 10µM, Gal4-VP16 FLuc inconclusive, ELG1 DNA repair inconclusive
O=C(Nc1cccc(S(=O)(=O)N2CCCCC2)c1)c1ccc(S(=O)(=O)C(F)F)cc1	Gal4-VP16 FLuc inconclusive, ELG1 DNA repair 20.6µM
O=C(NCc1ccccn1)/C(=N/O)c1ccccc1	RORg inh 10µM, ELG1 DNA repair inconclusive
COc1ccc(CNC(=O)Cn2nc(C)c3c(C)n(-c4ccc(C)cc4)nc3c2=O)cc1OC	ELG1 DNA repair 21µM (no result: FBPA coupling cs)
CCN1CCN(C(=S)NC(=O)c2cccc(Br)c2)CC1	none (no result: TSHR antag, RORg inh, Gal4-VP16 FLuc, FBPA coupling cs)
O=C(O)CCC/C=C\CC1C2CCC(O2)C1CNNC(=O)Nc1ccccc1 (stereo not given)	none (no result: TSHR antag, ELG1 DNA repair)
CCOC(=O)N/N=C\c1ccccc1OC/C=C/c1ccccc1	RORg inh inconclusive, ELG1 DNA repair inconclusive
Cc1ccc(-n2c(-c3ccccc3)n[nH]c2=S)cc1	RORg inh 3.2µM, Gal4-VP16 FLuc 5.6µM
O=C(CSc1nc2ccccc2[nH]1)c1ccc(Cl)s1	Gal4-VP16 FLuc inconclusive, ELG1 DNA repair inconclusive
COc1ccc(N2CCN(C(=O)COC(=O)c3ccc(-n4nc(C)cc4C)cc3)CC2)cc1	none (no result: RORg inh, Gal4-VP16 FLuc, FBPA coupling cs)
CNC(=O)c1[nH]cnc1C(=O)Nc1ccc(OC)cc1	RORg inh 5.6µM, ELG1 DNA repair inconclusive
CCOc1ccc2[nH]c(=O)c(C(c3nnnn3Cc3ccco3)N3CCN(C)CC3)cc2c1 (stereo not given)	RORg inh 3.5µM, Gal4-VP16 FLuc 3.5µM, ELG1 DNA repair inconclusive, FBPA coupling cs -67
O=C(N/N=C/c1cc(Br)cs1)c1ccccc1[N+](=O)[O-]	RORg inh 5.6µM, Gal4-VP16 FLuc 7.9µM, ELG1 DNA repair inconclusive
CCOc1ccc(CCNc2nc3ccccc3n3cnnc23)cc1OCC	ELG1 DNA repair 20.6µM
Cc1ccc(C)c(NC(=O)Cc2nc(CNCC(C)C)cs2)c1	none
COc1ccc(-c2nnc(-c3ccc(C)cc3)o2)cc1	RORg inh inconclusive, Gal4-VP16 FLuc inconclusive, ELG1 DNA repair inconclusive
CC[C@]1(C(=O)OC)[C@H]2C(=O)N(Cc3ccccc3)C(=O)[C@H]2[C@H]2CN=C(SCC3CC3)N21	none (no result: RORg inh, Gal4-VP16 FLuc, FBPA coupling cs)
Cc1nc(Nc2ccncc2)c2oc3ccccc3c2n1	ELG1 DNA repair 16µM
O=S(=O)(Cc1cc(N2CCOCC2)nc(-c2ccccn2)n1)c1ccccc1	RORg inh 15.8µM
Cn1ccnc1C1CCCCN1Cc1nc(-c2ccc(Cl)cc2)no1 (stereo not given)	RORg inh 10µM, Gal4-VP16 FLuc inconclusive
O=C(CSc1ncn[nH]1)N/N=C/c1ccc(C(F)(F)F)cc1	none (no result: FBPA coupling cs)
COc1ccc(NC(=O)c2nc[nH]c2C(=O)N[C@H](C)c2ccccc2)cc1	RORg inh 6.3µM, Gal4-VP16 FLuc 7.9µM, ELG1 DNA repair inconclusive
Cc1csc(=O)n1CCC(=O)OCC(=O)NCc1ccc(F)cc1	none (no result: RORg inh, Gal4-VP16 FLuc, FBPA coupling cs)
O=C(NNC1=C(C(=O)C(F)(F)F)CCC1)c1ccccc1O	RORg inh 11µM, Gal4-VP16 FLuc inconclusive, ELG1 DNA repair inconclusive
O=C(c1cc(-c2cccc(Cl)c2)nc2ccccc12)N1CCN(c2ccccn2)CC1	Gal4-VP16 FLuc inconclusive, ELG1 DNA repair 23.1µM
N/C(=N/O)c1ccccc1N1CCC(Cc2ccccc2)CC1	ELG1 DNA repair 15µM
C[C@H](CO)N1C[C@H](C)[C@@H](CN(C)Cc2ccc(C(=O)O)cc2)Oc2c(cccc2N(C)C)C1=O	none (no result: RORg inh, Gal4-VP16 FLuc, FBPA coupling cs)
C=CCn1c(CCSCc2ccc(OC)c(C)c2)n[nH]c1=S	RORg inh 2.5µM, ELG1 DNA repair inconclusive
CC(C)(C)c1ccc(OCC(=O)NNC(=S)NC(=O)c2ccco2)c(Br)c1	RORg inh 5.01µM, Gal4-VP16 FLuc 8.91µM
NS(=O)(=O)c1ccc(CNC(=O)c2cccnc2Cl)cc1	none
S=C1NC[C@H](CC2CCCCC2)N1CCCCC1CCCCC1	RORg inh 1.12µM, Gal4-VP16 FLuc 3.16µM
CC(Oc1cc2oc(=O)c3c(c2cc1Cl)CCCC3)C(=O)NCCN1CCOCC1 (stereo not given)	none
C/C(=N/NS(=O)(=O)c1ccccc1)c1ccc(Cl)cc1	none
CC(=C(CCOP(=O)(O)O)SC(=O)c1ccccc1)N(C=O)Cc1cnc(C)nc1N	none (no result: TSHR antag, ELG1 DNA repair)
CCc1cccc2c(C(=S)N3CCCC3)c[nH]c12	none
COc1ccc(-c2nnc(-c3ccccc3O)o2)cc1	RORg inh inconclusive, Gal4-VP16 FLuc 12.6µM, ELG1 DNA repair inconclusive
Cc1sc(N/N=C/c2cccs2)nc1-c1ccccc1	RORg inh 7.1µM, Gal4-VP16 FLuc 10µM, ELG1 DNA repair inconclusive
CCn1nnc(NC(=O)c2cccnc2)n1	none
CCOC(=O)c1n[nH]n2c1nc(=S)c1ccccc12	RORg inh 6.3µM, Gal4-VP16 FLuc inconclusive
CC(Nc1nc(-c2cccnc2)nc2ccccc12)c1ccc(F)cc1 (stereo not given)	ELG1 DNA repair inconclusive
Cn1cccc1Cc1nnc(SCC(=O)Nc2nccs2)n1C	none
COc1ccc(C(=O)NNC(=O)c2cccc(F)c2)cc1	ELG1 DNA repair inconclusive
CC(=O)c1c2c3c(c(Br)ccc3n(C)c1=O)C(=O)c1ccccc1-2	none (no result: FBPA coupling cs)
